Several values for one entry are separate records, joined by “and”; a condition that tells them apart may be missing. Equal entries are not always repeated. Records with an inconclusive call do not appear. Activity calls are given as the source filed them.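 The calls were made as follows, unless noted: active = normalized viability below 100% at a tested concentration; inactive = the rest.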
How the values were obtained:
[1] = growth inhibition of DIPG glioma cells, dose response, cell-based, SU-DIPG-XVII, MIPE5.0, CellTiter-Glo, qHTS (AID 1347060; cut-off not given, nearly all actives have AC50 up to about 26 µM;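 also: cells exposed to compound for 48 hours before viability readout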); settings: SU-DIPG-XVII viability, CellTiter-Glo ATP luminescence
[2] = growth inhibition of DIPG glioma cells, dose response, cell-based, SU-DIPG-XIII, MIPE4.0, CellTiter-Glo, qHTS (AID 1347061; cut-off not given, nearly all actives have AC50 up to about 37 µM;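 also: cells exposed to compound for 48 hours before readout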); settings: SU-DIPG-XIII viability, CellTiter-Glo ATP luminescence
[3] = growth inhibition of DIPG glioma cells, dose response, cell-based, SU-DIPG-IV, MIPE4.0, CellTiter-Glo, qHTS (AID 1347063; cut-off not given, nearly all actives have AC50 up to about 30 µM;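 also: compound exposure lasted 48 hours before the viability readout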); settings: SU-DIPG-IV viability, CellTiter-Glo ATP luminescence
[4] = viability loss in pontine glioma line – cell-based, SU-DIPG-XXV, MIPE5.0, CellTiter-Glo, qHTS, dose response (AID 1347065; cut-off not given, nearly all actives have AC50 up to about 26 µM;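 also: cells exposed to compound for 48 hours before ATP readout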); settings: CellTiter-Glo ATP luminescence
[5] = modifiers of HSF1 nuclear foci, imaging, Selleck Cancer Library (AID 1347162; in the data active = plate-normalised HSF1 focus index below about 0.46); settings: human cells, at 10 µM; SSMD: measured here: HSF1 foci SSMD mean; cell count: measured here: cell number; plate-normalised HSF1 focus index: stronger effect = lower value
[6] = ovarian cancer cell viability with rucaparib, profiling panel, oncology-focused library, rucaparib conditional (AID 1508598); settings: patient-derived ovarian cancer cells, CellTiter-Glo viability, 144 h, stronger effect = lower value
[7] = LFS_MB_P medulloblastoma growth inhibition, cell-based, chromothripsis tumors, cisplatin or BGB combos (AID 1671449; in the data active = inhibition above about 80%;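 also: cells exposed for 96 hours; 0% = vehicle DMSO and 100% = killing by high DMSO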); settings: LFS_MB_P medulloblastoma cells
[8] = HDN33 neuroblastoma growth inhibition, cell-based, chromothripsis tumors, cisplatin or BGB combos (AID 1671450; in the data active = inhibition above about 80%;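 also: cells exposed to compound for four days; 0% = vehicle DMSO and 100% = cell killing by high DMSO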); settings: HDN33 neuroblastoma cells, stronger effect = higher value
[9] = ICB984 medulloblastoma cell growth inhibition, synergistic combos for chromothripsis tumors, cisplatin or BGB combos (AID 1671451; call rule not given here;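 also: cells exposed for 96 hours before readout; 0% = vehicle DMSO and 100% = killing by high DMSO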); settings: ICB984 medulloblastoma cells, drug combinations, stronger effect = higher value
[10] = HTB85 osteosarcoma cell growth inhibition, synergistic combos for chromothripsis tumors, BGB or cisplatin IC20 combos (AID 1671453; in the data active = inhibition above about 80%;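 also: cells exposed for 96 hours before readout; 0% = vehicle DMSO and 100% = high DMSO killing control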); settings: HTB85 osteosarcoma cells, drug combinations, stronger effect = higher value
[11] = MDA-MB-436 breast carcinoma cell growth inhibition, synergistic combos for chromothripsis tumors, BGB or cisplatin combos (AID 1671458; call rule not given here;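 also: cells exposed for 96 hours; 0% = vehicle DMSO and 100% = killing by high DMSO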); settings: MDA-MB-436 breast carcinoma growth inhibition, drug combinations, stronger effect = higher value
[12] = growth inhibition of BT084 medulloblastoma cells, cell-based, ICGC_MB145, cisplatin and BGB IC40 combos (AID 1671461; in the data active = inhibition above about 80%;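 also: cells exposed to drugs for 96 hours; 0% = vehicle DMSO and 100% = high DMSO full killing control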); settings: drug combinations, stronger effect = higher value
[13] = growth inhibition of RCMB18 medulloblastoma cells, cell-based, cisplatin and BGB IC40 combos (AID 1671462; in the data active = inhibition above about 80%;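 also: cells exposed to compound for four days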); settings: stronger effect = higher value

C[C@@H]1CN(CC(=O)Nc2ccc3c(c2)Cc2cccc(-c4cc(=O)cc(N5CCOCC5)o4)c2S3)C[C@H](C)O1
AC50 [1]: 23.5 µM (active) | outcome [2]: inactive | AC50 [3]: 13.2 µM (active) | AC50 [4]: 18.6 µM (active) | SSMD [5]: 2.96 | cell count [5]: 6620 | plate-normalised HSF1 focus index [5]: 1.15 (inactive) | viability ([6]; at 0.000305 µM, OCI-C5x cells, with rucaparib 10 µM, 100% = cells with rucaparib alone): 106% (inactive) | viability ([6]; at 0.000305 µM, OCI-C5x cells, without rucaparib): 116% (inactive) | viability ([6]; at 0.000305 µM, OCI-P5x cells, with rucaparib 20 µM, 100% = cells with rucaparib alone): 111% (inactive) | viability ([6]; at 0.000305 µM, OCI-P5x cells, without rucaparib): 119% (inactive) | viability ([6]; at 0.00122 µM, OCI-C5x cells, with rucaparib 10 µM, 100% = cells with rucaparib alone): 108% (inactive) | viability ([6]; at 0.00122 µM, OCI-C5x cells, without rucaparib): 123% (inactive) | viability ([6]; at 0.00122 µM, OCI-P5x cells, with rucaparib 20 µM, 100% = cells with rucaparib alone): 108% (inactive) | viability ([6]; at 0.00122 µM, OCI-P5x cells, without rucaparib): 121% (inactive) | viability ([6]; at 0.00488 µM, OCI-C5x cells, with rucaparib 10 µM, 100% = cells with rucaparib alone): 112% (inactive) | viability ([6]; at 0.00488 µM, OCI-C5x cells, without rucaparib): 129% (inactive) | viability ([6]; at 0.00488 µM, OCI-P5x cells, with rucaparib 20 µM, 100% = cells with rucaparib alone): 108% (inactive) | viability ([6]; at 0.00488 µM, OCI-P5x cells, without rucaparib): 108% (inactive) | viability ([6]; at 0.0195 µM, OCI-C5x cells, with rucaparib 10 µM, 100% = cells with rucaparib alone): 113% (inactive) | viability ([6]; at 0.0195 µM, OCI-C5x cells, without rucaparib): 128% (inactive) | viability ([6]; at 0.0195 µM, OCI-P5x cells, with rucaparib 20 µM, 100% = cells with rucaparib alone): 104% (inactive) | viability ([6]; at 0.0195 µM, OCI-P5x cells, without rucaparib): 108% (inactive) | viability ([6]; at 0.0781 µM, OCI-C5x cells, with rucaparib 10 µM, 100% = cells with rucaparib alone): 110% (inactive) | viability ([6]; at 0.0781 µM, OCI-C5x cells, without rucaparib): 127% (inactive) | viability ([6]; at 0.0781 µM, OCI-P5x cells, with rucaparib 20 µM, 100% = cells with rucaparib alone): 107% (inactive) | viability ([6]; at 0.0781 µM, OCI-P5x cells, without rucaparib): 109% (inactive) | viability ([6]; at 0.313 µM, OCI-C5x cells, with rucaparib 10 µM, 100% = cells with rucaparib alone): 106% (inactive) | viability ([6]; at 0.313 µM, OCI-C5x cells, without rucaparib): 132% (inactive) | viability ([6]; at 0.313 µM, OCI-P5x cells, with rucaparib 20 µM, 100% = cells with rucaparib alone): 102% (inactive) | viability ([6]; at 0.313 µM, OCI-P5x cells, without rucaparib): 98.9% (active) | viability ([6]; at 1.25 µM, OCI-C5x cells, with rucaparib 10 µM, 100% = cells with rucaparib alone): 101% (inactive) | viability ([6]; at 1.25 µM, OCI-C5x cells, without rucaparib): 138% (inactive) | viability ([6]; at 1.25 µM, OCI-P5x cells, with rucaparib 20 µM, 100% = cells with rucaparib alone): 91.6% (active) | viability ([6]; at 1.25 µM, OCI-P5x cells, without rucaparib): 93.8% (active) | viability ([6]; at 5 µM, OCI-C5x cells, with rucaparib 10 µM, 100% = cells with rucaparib alone): 106% (inactive) | viability ([6]; at 5 µM, OCI-C5x cells, without rucaparib): 132% (inactive) | viability ([6]; at 5 µM, OCI-P5x cells, with rucaparib 20 µM, 100% = cells with rucaparib alone): 76.3% (active) | viability ([6]; at 5 µM, OCI-P5x cells, without rucaparib): 81.8% (active) | inhibition ([7]; at 0.5 µM, stronger effect = higher value): -5.76% (inactive) and -8.68% (inactive) | inhibition ([7]; measured here: combination with BGB IC20, at 0.005 µM): 12.1% and -26.9% | inhibition ([7]; measured here: combination with BGB IC40, at 0.005 µM): 76.1% and -29.5% | inhibition ([7]; measured here: combination with BGB IC40, at 0.05 µM): -11.7% and -51.5% | inhibition ([7]; measured here: combination with cisplatin, at 0.5 µM, stronger effect = higher value): 39.6% and -32.3% | inhibition ([7]; measured here: combination with cisplatin, at 5 µM, stronger effect = higher value): -23.3% and -90% | inhibition ([8]; BGB combo, at 5 µM): 2.05% and 13.3% | inhibition ([8]; at 0.5 µM): -17.5% (inactive) and -12.8% (inactive) | inhibition ([8]; cisplatin combo, at 5 µM): -12.4% and 5.9% | inhibition ([8]; measured here: with BGB IC20 combination, at 0.5 µM): -16.8% and -1.93% | inhibition ([8]; measured here: with cisplatin IC20 combination, at 0.5 µM): -12.5% and -11.1% | inhibition ([8]; single agent, at 5 µM): -33.9% and 16.4% | inhibition ([9]; BGB IC20 combo, at 0.005 µM): 4.72% and 10.1% | inhibition ([9]; BGB IC40 combo, at 0.005 µM): -39.9% and -9.84% | inhibition ([9]; BGB IC40 combo, at 0.05 µM): 3.85% and -15.8% | inhibition ([9]; at 0.5 µM): -19.3% (inactive) and -37.2% (inactive) | inhibition ([9]; cisplatin combo, at 0.05 µM): -0.996% and -20% | inhibition ([9]; cisplatin combo, at 0.5 µM): -20.2% and -42.2% | inhibition ([9]; cisplatin combo, at 5 µM): 2.43% and -58.6% | inhibition ([9]; measured here: 5 uM single agent, at 5 µM): -28.1% and -5.43% | inhibition ([10]; at 0.5 µM): -24.8% (inactive) and -13.9% (inactive) | inhibition ([10]; measured here: with BGB IC20, at 0.5 µM): -22.3% and -11.4% | inhibition ([10]; measured here: with BGB IC20, at 5 µM): -3.78% and 16.9% | inhibition ([10]; measured here: with cisplatin IC20, at 0.5 µM): -22.4% and -22.3% | inhibition ([10]; measured here: with cisplatin IC20, at 5 µM): 1.95% and -37.3% | inhibition ([10]; single agent, at 5 µM): -2.38% and 8.59% | inhibition ([11]; at 0.5 µM): -6.48% (inactive) and -14.8% (inactive) | inhibition ([11]; measured here: BGB combination, at 0.5 µM): -1.79% and -20.6% | inhibition ([11]; measured here: BGB combination, at 5 µM): 17.7% and 3.62% | inhibition ([11]; measured here: cisplatin combination, at 0.5 µM): -20.7% and -21.7% | inhibition ([11]; measured here: cisplatin combination, at 5 µM): 7.96% and -7.31% | inhibition ([12]; at 0.5 µM): -1.92% (inactive) and -6.86% (inactive) | inhibition ([12]; cisplatin combination, at 0.5 µM): -3.42% and -23.5% | inhibition ([12]; cisplatin combination, at 5 µM): -136% and -3.01% | inhibition ([12]; measured here: BGB IC40 combination 0.05 uM, at 0.05 µM): -6.42% and -21% | inhibition ([12]; single agent, at 5 µM): 4.22% and -18.6% | inhibition ([13]; at 0.5 µM): 1.57% (inactive) and -21.5% (inactive) | inhibition ([13]; cisplatin combo, at 5 µM): -0.721% and -71.8% | inhibition ([13]; measured here: BGB IC40 combination, at 0.05 µM): 9.68% and -19.2% | inhibition ([13]; measured here: combination with cisplatin, at 0.5 µM): -13.6% and -9.04% | inhibition ([13]; single agent, at 5 µM): 36.4% and -12.2%

Source: PubChem BioAssay
